High-throughput results as filed in PubChem.
hgDAF-12 ag – activates the H. glycines DAF-12 receptor ligand-binding domain. 370,000 tested, 1.8% active. HEK293 GAL4-hgDAF12 UAS-luciferase reporter, agonist luminescence; normalized to butyrate control. activation, % at 6.8 µM. AID 687014;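 active = activation above a cutoff set at the mean of all screened compounds plus 3 SD, cut at about 10% in these data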
DAX1 inh-1 – blocks DAX1 repression of SF-1 activated StAR promoter; HEK293T StAR-luciferase reporter, SF-1/DAX-1 repression relief; inhibition, % at 6.8 µM; 370,000 tested, 1.1% active; AID 652010;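 active = inhibition above the mean over all tested compounds plus 3 SD, cut at about 3.6% in these data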;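 note: higher inhibition means more luminescence from relief of DAX-1 repression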
ssDAF12 agonist – activators of S. stercoralis DAF-12 nuclear receptor | activation, % at 6.8 µM | AID 652126 | HEK293 ssDAF-12/GRIP1 lit1-tk-luc reporter, luminescence; % of 3 µM dafachronic acid response | 370,000 tested, 1% active;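 active = activation above the mean over all tested compounds plus 3 SD, cut at about 0.9% in these data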
hcDAF-12 act – activators of H. contortus DAF-12 nuclear receptor; activation, % at 6.8 µM; 370,000 tested, 1.4% active; AID 652067; HEK293 hcDAF-12 lit1-tk-luc reporter, luminescence; 0% DMSO, 100% Δ7-dafachronic acid;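 active = activation above the mean of all tested compounds plus 3 SD, cut at about 5.5% in these data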
DAX1 inh-2 – inhibits human nuclear receptor DAX1; 340,000 tested, 0.99% active; HEK293 Gal4-DAX1 luciferase reporter, luminescence; inhibition, % at 6.75 µM; AID 504766; P51843;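 active = inhibition above the mean over all tested compounds plus 3 SD, cut at about 4.2% in these data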;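 note: inhibition shows as a rise in luminescence from relieved DAX1 repression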
Target sequence (P51843 207-470 limits assumed): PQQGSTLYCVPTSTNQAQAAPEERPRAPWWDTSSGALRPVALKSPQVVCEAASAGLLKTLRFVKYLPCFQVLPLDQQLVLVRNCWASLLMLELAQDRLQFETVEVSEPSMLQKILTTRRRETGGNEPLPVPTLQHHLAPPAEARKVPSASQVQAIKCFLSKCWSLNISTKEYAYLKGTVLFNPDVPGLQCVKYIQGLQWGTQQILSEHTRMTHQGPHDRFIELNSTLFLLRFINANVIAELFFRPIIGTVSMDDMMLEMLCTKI
Of the large screens only hits and unclear results are named; the others gave an inactive call. Shown are actives, neighbours in structure and some others; about 4.1% of the full set was active somewhere.

Cc1cc(C(=O)Nc2cccc(C(=O)O)c2)oc1C	hgDAF-12 ag 10.5
O=C(Nc1cc(Cl)cc(Cl)c1)c1cnn2cccnc12	none
COc1cccc(CSc2nnc(-c3ccco3)n2C)c1	DAX1 inh-2 5.2
Cc1ccc(/C(N)=N/OC(=O)c2ccc3c(c2)OCO3)cc1	none
Cn1ncc2c(NCCO)nc(Cl)nc21	ssDAF12 agonist 1.5
O=C(Nc1nc2c(F)c(F)c(F)cc2s1)c1ccco1	none
COCCCNCCOCCOc1ccc(C)cc1Br	hcDAF-12 act 5.7
CC(C)(C)C(=O)NC(=O)Nc1ccccc1C(F)(F)F	none
O=C(O)c1cccc2c1C(=O)c1cc([N+](=O)[O-])cc([N+](=O)[O-])c1-2	ssDAF12 agonist 0.9
O=C(N/N=C1\CCCc2ccccc21)c1ccccc1Cl	none
CCOC(=O)c1ccc(NC(=S)Nc2ccc(C)cc2)cc1	none
CC(=O)Oc1ccc2occ(C(=O)c3ccccc3)c2c1	none (no result: DAX1 inh-2)
COc1ccc(OC)c(NC(=O)COC(=O)CNC(=O)c2ccc(OC)c(OC)c2)c1	none
CCn1cc(C(=O)N2CCc3ccccc32)c(=O)c2cc(S(=O)(=O)N3CCOCC3)ccc21	hcDAF-12 act 5.9
OC(c1ccccc1)c1nc(-c2ccc3c(c2)OCO3)cs1 (stereo unspecified)	hgDAF-12 ag 13.2 (no result: DAX1 inh-2)
CCn1c2ccccc2c2cc(NC(=O)CSc3nnc(-c4ccccc4)n3Cc3ccco3)ccc21	none (no result: DAX1 inh-2)
CCOC(=O)C1=CN(Cc2ccco2)S(=O)(=O)N(CC)C1c1cccc(OC)c1 (stereo unspecified)	none
CN(C(=O)[C@@H]1CC=C[C@@H]2CCN(C3CCCCC3)C(=O)[C@@H]21)c1ccccc1	none (no result: DAX1 inh-1, DAX1 inh-2)
COC(=O)[C@@]12C[C@@H](CC(=O)N3CCSCC3)C(=O)N(Cc3ccccc3)C1=CCC(C)(C)C2	none (no result: DAX1 inh-2)
CCc1ccc(NC(=O)C(=S)NC2CCCCC2)cc1	none
c1ccc(-n2nnc(-c3cccnc3)n2)cc1	hgDAF-12 ag 11
Cc1nc2ccc3nc(NC(=O)C4COc5ccccc5O4)sc3c2s1 (stereo unspecified)	none
COc1ccc(OCc2cc(-c3ccc(Cl)cc3)no2)cc1	none
CCC(=O)Nc1ccc(S(=O)(=O)Nc2ccccn2)cc1	ssDAF12 agonist 1.4
COc1cccc(Cn2ncc3c4sc(S(C)=O)cc4n(C)c3c2=O)c1 (stereo unspecified)	none (no result: DAX1 inh-1, DAX1 inh-2)
CCCCCCN1CCN(C2CN(C3CCCCC3)S(=O)(=O)C2)CC1 (stereo unspecified)	none (no result: DAX1 inh-2)
COC(=O)C1=CC[C@@H](NC(=O)OC(C)(C)C)[C@H](O)[C@H]1O[Si](C)(C)C(C)(C)C	none (no result: DAX1 inh-1, DAX1 inh-2)
CC(=O)c1ccc(OC(=O)c2nc(-c3ccccc3)oc2C)cc1	none
CCN(CC)c1ccc(NC(=S)NC(=O)c2cccs2)cc1	hgDAF-12 ag 11
O=C(Nc1cccnc1Cl)c1cc(-c2ccc(F)cc2)on1	DAX1 inh-2 5.0
COc1cc(C(=O)NC2CCN(C)CC2)ccc1Nc1ncc2c(n1)N(Cc1ccccc1)CCC(=O)N2C	DAX1 inh-2 7.8
COCCn1c(SCC(=O)N2CC(=O)Nc3ccccc32)nc2ccccc21	hcDAF-12 act 5.8
O=C(NCC1CCCO1)c1cc2ccccc2nc1Cl (stereo unspecified)	DAX1 inh-2 4.3
O=C(Cc1ccc(NC(=O)C2CCN(C(=O)CCc3ccccc3)CC2)cc1)Nc1cccc(C(=O)N2CCCC2)c1	none (no result: DAX1 inh-2)
NC(N)=NC(=O)c1nc(Cl)c(N2CCCCCC2)nc1N	hgDAF-12 ag 13
CC(=O)N1CCN=C1SCc1ccccc1Cl	DAX1 inh-2 5.0
Cc1ccc2c(c1)N(CCCC(=O)N(C)Cc1ccccc1Cl)C(=O)CO2	none (no result: DAX1 inh-2)
O=C(O)CC/C(=N\NC(=O)c1ccccc1)c1cccs1	hgDAF-12 ag 11
O=C(NC(=S)Nc1ccccc1N1CCCC1)c1cccs1	hcDAF-12 act 5.7
Cc1ccc(S(=O)(=O)NC2CC2)cc1[N+](=O)[O-]	none
O=C(/C(=C\c1ccccc1)c1nc2ccccc2[nH]1)c1ccc(Cl)cc1	hgDAF-12 ag 11.2
Cc1cc(N)n2ncc(-c3ccccc3)c2n1	hgDAF-12 ag 11.1
O=C1CCC[C@H]2C[C@H](NCc3cccc(F)c3)CC[C@]23CCCN13	none (no result: DAX1 inh-1, DAX1 inh-2)
COc1ccc(CN2C(=O)[C@]3(NCCc4c3[nH]c3ccc(OC)cc43)c3cc(F)ccc32)cc1	none (no result: DAX1 inh-2)
COC(=O)[C@@]12CCCCC3=C1N(CCC3)C(=O)[C@H]2CC(=O)N1CCSCC1	ssDAF12 agonist 1.5 (no result: DAX1 inh-2)
CCN1CCN(C(=O)c2ccc(Cl)c(S(=O)(=O)N(C)c3ccccc3)c2)CC1	DAX1 inh-2 6.0
COc1ccc(NC(=O)CCNC(=O)c2ccco2)cc1Cl	none
Cc1cc(NC(=O)c2ccc(-c3ccccc3[N+](=O)[O-])o2)no1	none
CN1CCSc2ccc(C(=O)NCc3cccc(F)c3)cc21	none
CCN(CC)CCCNC(=O)C1CCN(C(=O)c2oc3cc4sc(N(C)C)nc4cc3c2C)CC1	none
COCCCNC(=O)C[C@H]1C[C@@]2(C(=O)OC)C(=C[C@H](C3CCCC3)O[C@@H]2C)N(Cc2cccc3ccccc23)C1=O	none (no result: DAX1 inh-2)
O=C1NC(=Nc2ccccc2)c2c1cccc2[N+](=O)[O-]	ssDAF12 agonist 1.3
O=C(Oc1ccc(-c2cnc3ccccc3n2)cc1)c1ccco1	hcDAF-12 act 5.6
C=CCN1[C@@H](Cc2ccccc2)COc2cccc(N3CCCC3)c2S1(=O)=O	none (no result: DAX1 inh-2)
CC(=O)c1cccc(NC(=O)COC(=O)CCc2ccc(S(=O)(=O)N3CCOCC3)cc2)c1	DAX1 inh-2 4.3
Cc1ccc(NC(=O)CN2C(=O)NC(C)(c3ccc4c(c3)OCO4)C2=O)cc1 (stereo unspecified)	none
CN(C)C(=S)c1ccc(N(C)C)cc1	none
CC(C)(C)OC(=O)NCc1ccccc1/C=C/S(=O)(=O)NCc1ccc(F)cc1	none (no result: DAX1 inh-2)
COCCOC(=O)c1[nH]c2c(c1C)C(=O)C(C(=O)OC)C(C)C2 (stereo unspecified)	hgDAF-12 ag 10
O=c1c(-c2ccccc2)nc2ccccc2n1C(c1ccccn1)c1nc2ccccc2[nH]1 (stereo unspecified)	none (no result: DAX1 inh-2)
COc1ccc(OC)c(CN2C(=O)COc3ccccc3C2c2nnnn2C2CCCC2)c1 (stereo unspecified)	none (no result: DAX1 inh-2)
COC(=O)c1cccc(NC(=O)Nc2ccccc2OC)c1	DAX1 inh-2 6.5
C=CCOc1ccc(C(=O)NC2CCCCC2)cc1	hgDAF-12 ag 10
Cc1cnc(C(=O)OC(C(=O)c2c[nH]c3ccccc23)c2ccccc2)cn1 (stereo unspecified)	ssDAF12 agonist 0.9
O=c1[nH]c2ccccc2nc1-c1c[nH]c2ccccc12	hcDAF-12 act 6.5
COC(=O)COc1ccc(-n2cnnn2)cc1	none
